From PubChem BioAssay (Tox21)
Unmarked numbers belong to inactive results. Entries that show only a call come without a potency. The source holds several records for some structures; these can differ, active in one and inactive in another. Activity calls are given as the source filed them. Unless noted, the call rests on the fitted dose curve; in most records, active means well fitted curve in the direction sought with a large enough effect in the repeat runs; inconclusive means weak or mixed curves; inactive means flat fitted curve, though single readings scatter.

Tested on: not listed separately
Assay: qHTS assay to test for compound auto fluorescence at 460 nm (blue) in HepG2 cells (AID 720687)
Conditions: autofluorescence 405/460 nm, 1 h; series mostly up to 91.3 µM; fluorescence, % of fluorescent control: at the top concentration
Procedure, shortened: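 Blue-channel autofluorescence (Ex/Em 405/460 nm, triamterene-equivalent) was measured after 1 hr compound exposure at 37 C, 5% CO2. Cells were HepG2, plated overnight at 37 C in MEM plus 10% FBS.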

Compound | outcome | fluorescence, % of fluorescent control [%]
C=C(C)C(=O)OCC(CC)(COC(=O)C(=C)C)COC(=O)C(=C)C | inactive | 
Clc1ccc(Cl)c(Cl)c1Cl | inactive | 
C=C1C2CCC(C2)C1(C)C (stereo not given) | inactive | 
CC(C)(C)C1CCC(O)CC1 (stereo not given) | inactive | 
Cc1ccc(N)c(S(=O)(=O)O)c1 | inactive | 
O=c1c(-c2ccc(O)cc2)coc2cc(O)ccc12 |  | 0.8
COCC(C)O (stereo not given) | inactive | 
CC1CC(OC(=O)c2ccccc2O)CC(C)(C)C1 (stereo not given) | inactive | 
CCOC(=O)/C=C\C(=O)OCC | inactive | 
CCCCCCCCCCCCOCC1CO1 (stereo not given) | inactive | 
C[C@@H]1O[C@@H](OC[C@H]2O[C@@H](Oc3c(-c4ccc(O)c(O)c4)oc4cc(O)cc(O)c4c3=O)[C@H](O)[C@@H](O)[C@@H]2O)[C@H](O)[C@H](O)[C@H]1O | inactive | 

Target: Glucocorticoid receptor (Homo sapiens) (UniProt P04150)
Sequence (P04150 whole entry, looked up): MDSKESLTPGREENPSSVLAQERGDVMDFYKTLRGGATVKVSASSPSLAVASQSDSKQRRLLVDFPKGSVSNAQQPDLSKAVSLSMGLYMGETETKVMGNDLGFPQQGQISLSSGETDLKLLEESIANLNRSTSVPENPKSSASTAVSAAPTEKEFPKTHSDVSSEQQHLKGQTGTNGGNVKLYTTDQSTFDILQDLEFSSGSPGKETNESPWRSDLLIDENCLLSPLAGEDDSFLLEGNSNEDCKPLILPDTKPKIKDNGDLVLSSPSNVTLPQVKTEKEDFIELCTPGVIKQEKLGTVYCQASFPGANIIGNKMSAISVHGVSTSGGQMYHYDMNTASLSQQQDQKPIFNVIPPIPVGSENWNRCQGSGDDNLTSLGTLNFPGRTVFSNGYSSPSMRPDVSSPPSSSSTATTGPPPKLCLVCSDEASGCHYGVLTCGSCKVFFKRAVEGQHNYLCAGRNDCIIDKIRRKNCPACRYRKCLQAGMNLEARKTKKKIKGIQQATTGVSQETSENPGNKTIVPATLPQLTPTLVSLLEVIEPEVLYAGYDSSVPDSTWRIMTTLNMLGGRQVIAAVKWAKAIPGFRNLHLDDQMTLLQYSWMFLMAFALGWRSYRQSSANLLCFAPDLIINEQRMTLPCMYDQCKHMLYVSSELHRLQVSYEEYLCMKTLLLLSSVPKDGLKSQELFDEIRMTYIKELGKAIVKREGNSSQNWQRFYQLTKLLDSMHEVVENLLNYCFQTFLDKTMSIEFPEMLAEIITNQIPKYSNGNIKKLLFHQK
Assay: qHTS assay to identify small molecule agonists of the glucocorticoid receptor (GR) signaling pathway (AID 720691; active means well fitted activation curve with a large enough effect in the signal ratio in the repeat runs, not every such curve was filed as active; inconclusive means weak or mixed curves, or effect the other way; inactive means no such curve, though single readings can be large or run the other way; the % refers to the signal ratio)
Conditions: GR-bla HeLa, beta-lactamase reporter ratio, 18 h; activation: at 62.4 µM (top of the series) unless noted
Procedure, shortened: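 A HeLa cervical cancer line expressing GR and a glucocorticoid response element-driven beta-lactamase gene is treated with compounds for 18 h; LiveBLAzer B/G FRET substrate is then applied and fluorescence read.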

Compound | activation | Potency
Cc1cc(O)cc(C)c1Cl | -1.89% | 
COCC(=O)O |  | inactive
O=Nc1ccc(O)cc1 |  | inactive
Oc1ccc(OCc2ccccc2)cc1 |  | inactive
CC(C)Cc1ccccc1 |  | inactive
CN(C)c1cccc(O)c1 |  | inactive
CCOC(=O)C1OC1c1ccccc1 (stereo not given) |  | inactive
Cc1cc(NS(=O)(=O)c2ccc(N)cc2)no1 |  | inactive
CC1COc2ccccc2N1C(=O)C(Cl)Cl (stereo not given) |  | inactive
CCc1ccc(O)cc1 |  | inactive
OC1CCCC1 |  | inactive
CCCCNC(N)=O |  | inactive
CS(=O)(=O)c1ccc([C@@H](O)[C@@H](CO)NC(=O)C(Cl)Cl)cc1 |  | inactive
Clc1cc(Cl)c(Cl)cc1Cl |  | inactive
CC(C)(C)C(=O)C1C(=O)c2ccccc2C1=O |  | inactive
CC(=O)Nc1ccc(C(=O)O)cc1 |  | inactive
CCCCCCCCCCCCN |  | inactive
CCCCC(CC)COC(C)=O (stereo not given) |  | inactive
CCCCCC/C=C/CCCCCCCC(=O)O |  | inactive
O=C1O[C@H](CO)[C@@H](O)[C@H](O)[C@H]1O | -0.889% | 

Compound | activation | Potency
O=C1N=C(O)CN1/N=C/c1ccc(-c2ccc([N+](=O)[O-])cc2)o1 |  | inactive
Nc1cc(-c2ccncc2)c[nH]c1=O |  | inactive
OCC1CCCO1 (stereo not given) |  | inactive
C[C@@H](O)[C@H]1C(=O)N2C(C(=O)O)=C(S[C@@H]3CN[C@H](C(=O)N(C)C)C3)[C@H](C)[C@H]12 | 0.391% | 
CCCCCCCCCCC=CC1CC(=O)OC1=O (stereo not given) |  | inactive
COC(=O)Nc1nc2ccc(Sc3ccccc3)cc2[nH]1 | 2.86% [inconclusive] [at 29.2 µM] (active) | 
OCCOCCOCCOCCO |  | inactive
O=C(O)c1ccc([N+](=O)[O-])cc1 |  | inactive
C=C(C)C(=O)OCC(CC)(COC(=O)C(=C)C)COC(=O)C(=C)C |  | inactive
Clc1ccc(Cl)c(Cl)c1Cl |  | inactive
C=C1C2CCC(C2)C1(C)C (stereo not given) |  | inactive
CC(C)(C)C1CCC(O)CC1 (stereo not given) |  | inactive
Cc1ccc(N)c(S(=O)(=O)O)c1 |  | inactive
O=c1c(-c2ccc(O)cc2)coc2cc(O)ccc12 | -13.2% | 
COCC(C)O (stereo not given) |  | inactive
CC1CC(OC(=O)c2ccccc2O)CC(C)(C)C1 (stereo not given) |  | inactive
CCOC(=O)/C=C\C(=O)OCC |  | inactive
CCCCCCCCCCCCOCC1CO1 (stereo not given) |  | inactive
C[C@@H]1O[C@@H](OC[C@H]2O[C@@H](Oc3c(-c4ccc(O)c(O)c4)oc4cc(O)cc(O)c4c3=O)[C@H](O)[C@@H](O)[C@@H]2O)[C@H](O)[C@H](O)[C@H]1O |  | inactive
